Sampled rows, rich in hits. Any-hit rate of the full collection: about 7.3%.
HCMV antiviral: inhibitors of human cytomegalovirus; HFF cells, HCMV-luciferase reporter, 72 h; stronger effect = lower value; activity change, negative = inhibition, % at 57.5 µM; 410,000 tested, 4.5% active; in the data active = activity change below about -60%; inconclusive = no clear call, values can overlap the other calls; inactive = above about -39%
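Inhibition of viral replication was scored as loss of reporter luminescence in HFFs infected with HCMV-luciferase (MOI 1 PFU/cell) for 72 h; compounds tested at 2 doses, normalized to buffer and Salinomycin controls.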
AmpC inh detg: blocks E. coli AmpC beta-lactamase in detergent assay; AID 485294; 370,000 tested, 0.041% active; AmpC hydrolysis of nitrocefin, absorbance 480 nm, 0.01% Triton; P00811; Potency, µM (highest dose often 114 µM), inactives show at the top dose activity change, negative = inhibition, actives largely listed as inhibitors;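 note: potency is the fitted concentration of half-maximal effect; 0% = no-compound wells and -100% = no-enzyme wells; nearly all actives have a fitted effect of over 25% in size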
Target sequence (P00811 whole entry, looked up): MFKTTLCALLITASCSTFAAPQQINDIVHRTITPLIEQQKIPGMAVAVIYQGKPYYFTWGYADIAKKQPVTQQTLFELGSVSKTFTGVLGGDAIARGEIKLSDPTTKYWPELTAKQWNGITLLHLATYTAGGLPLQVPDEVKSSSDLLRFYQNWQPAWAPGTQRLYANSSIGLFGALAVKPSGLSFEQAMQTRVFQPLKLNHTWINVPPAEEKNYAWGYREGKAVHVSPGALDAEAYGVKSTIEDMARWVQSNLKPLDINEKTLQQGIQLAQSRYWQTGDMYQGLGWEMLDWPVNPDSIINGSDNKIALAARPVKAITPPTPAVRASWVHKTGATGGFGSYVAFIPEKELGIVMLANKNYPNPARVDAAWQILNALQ
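20 mM phosphate pH 7.0 + 0.01% (detergent screen) or 0.0001% Triton X-100; 5.3 nM AmpC reagent; cpd preinc 15 min RT; nitrocefin (800 uM stock) to start; A480 q20 s × 4 min; Activity was normalised to no-enzyme and no-compound control wells.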
HCV inhibitor: HCV inhibition. Potency, µM (top dose mostly 41.8 µM), without a hit: at the highest dose activity change, negative = inhibition, actives largely listed as inhibitors. 340,000 tested, 3.4% active. Huh7.5.1 HCVcc-Cre infection, luciferase reporter, 44 h; note: potency is the fitted concentration of half-maximal effect
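HCVcc-Cre virus at an moi near 0.5 was added right after compound to cells cultured 4 h from seeding (1,000 cells/well). Luciferase activity was determined 44 h later, 15 min after substrate addition at RT.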
FMDV antiviral: blocks foot and mouth disease virus | FMDV antiviral cell-based qHTS | Potency, µM (top dose mostly 57.9 µM), for inactives: at the highest dose activity change, negative = inhibition, actives largely listed as inhibitors | 410,000 tested, 1.2% active; calls by dose curve; tested in HEK293T cells; note: read-out not given here; potency is the fitted concentration of half-maximal effect; nearly all actives have a fitted effect of over 45% in size
AmpC no deterg: inhibitors of E. coli AmpC beta-lactamase without detergent. AmpC nitrocefin hydrolysis, absorbance 480 nm, 0.0001% Triton. Potency, µM (top dose mostly 57.1 µM), without a hit: at the highest dose activity change, negative = inhibition, usual class: inhibitors. 330,000 tested, 0.52% active. P00811. AID 485341;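 note: potency is the fitted concentration of half-maximal effect; plate controls were no compound for no effect and no enzyme for full effect; nearly all actives have a fitted effect of over 20% in size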
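20 mM phosphate pH 7.0 + 0.01% (detergent screen) or 0.0001% Triton X-100; 5.3 nM AmpC reagent; cpd preinc 15 min RT; nitrocefin (800 uM stock) to start; A480 q20 s × 4 min; Activity was normalised to no-enzyme and no-compound control wells.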
Numbers without * were called inactive; ? = inconclusive; . = no result given; [ ] = remark or other dose. Unless noted, calls come from the whole dose curve; as a rule, active = well fitted curve in the direction sought with a large enough effect; inconclusive = small, poorly fitted or top-dose-only effect, or another doubt; inactive = no such curve, though single readings can be large; an effect the other way counts as inactive or inconclusive. Unless noted, % is set by controls: 0 for no effect and ±100 for the full control effect.

SMILES	HCMV antiviral	AmpC inh detg	HCV inhibitor	FMDV antiviral	AmpC no deterg
O=C(c1cccc(Cl)c1)N1CCCC(c2ccc(Cl)cc2)=N1	-4	-12%	7.9µM*	.	16%
CC12C=CC(C)(C3C(=O)NC(=O)C31)C1C3C(=O)NC(=O)C3C12 (stereo not given)	-4	.	.	.	.
Fc1ccc(-c2csc3[n+]2CCS3)cc1	-2	?	11%	16%	-12%
COc1ccc(N2CCN(c3nc4cc(C)ccc4cc3C=O)CC2)cc1	-25	-13%	11µM*	-19%	-5%
CCOC(=O)COc1cc(-n2c(=S)[nH]c3ccccc3c2=O)c(Cl)cc1Cl	-7	?	-9%	-30%	18µM*
CCN(CC)CCn1c2ccccc2c(=O)c2c(O)ccc(O)c21	4	.	-11%	-10%	.
O=C(C1CCCN(c2ncnc3c2nc2n3CCCCC2)C1)N1CCN(c2ccc(Cl)cc2)CC1 (stereo not given)	-83*	2%	?	?	170%
O=C(CCc1ccc(S(=O)(=O)N2CCOCC2)cc1)N/N=C/c1ccc(O)c(O)c1O	-98*	3%	-22%	40µM*	-27%
Cn1c(=O)cc(OCCCC(=O)NCc2ccccn2)c2ccccc21	180	3%	14%	0%	-6%
O=C(CSc1ccc(Cl)cc1)Nc1ncccn1	12	?	31%	-9%	-13%
Cc1ccc(OCCOCCNC(C)C)c(Br)c1	6	?	?	-19%	-10%
COc1ccc2c(c1)C(C)=CC(C)(C)N2S(=O)(=O)c1ccc(C)cc1	-86*	-6%	-20%	?	-14%
CCN(CC)c1nc(NNC(=O)c2ccccc2)nc(N(CC)CC)n1	-70*	.	-20%	3%	.
COCCN(C(=O)Cc1cccs1)c1nnc(-c2ccncc2)s1	-10	2%	-2%	-26%	4%
COc1ccc(/C=C/C(=O)N2CCC(C(N)=O)CC2)cc1S(=O)(=O)N1CCOCC1	-4	5%	20%	22%	-24%
Cc1ccc(S(=O)(=O)/N=C2\C=C(NS(=O)(=O)c3ccccc3)C(=O)c3ccccc32)cc1	0	.	-11%	20%	.
CCc1ccc(CNC(=O)CN2C(=O)c3cccnc3Oc3ccc(C)cc32)cc1	?	10%	.	-9%	.
O=C(/C=C/c1ccc(S(=O)(=O)N2CCOCC2)cc1)N1CCN(c2ccccc2)CC1	?	10%	2µM*	32µM*	46%
N#C/C(N=Nc1ccccc1O)=N\Nc1ccccc1O	-99*	-13%	11µM*	?	-42%
COc1cc(CN(C)CCc2ccccc2)ccc1OCc1ccccc1	-32	-6%	3.5µM*	-21%	61%
Cc1ccc(C(=O)Nc2ccncc2)cc1S(=O)(=O)N1CCOCC1	2	2%	-6%	?	-27%
O=C(c1ccc2c(c1)N(Cc1ccccc1F)C(=O)c1ccccc1S2=O)N1CCN(c2ccccc2)CC1 (stereo not given)	-37	-5%	.	?	.
COc1cc(Cl)c(C)cc1Nc1c2c(nc3ccccc13)CCC2	-101*	7%	.	?	.
CCOC(=O)C1=C(CSc2nc3c(cc2C#N)CN(C)CC3)OC(N)=C(C#N)C1c1ccccc1 (stereo not given)	57	-5%	?	-27%	51%
O=C(CCNS(=O)(=O)c1ccc2[nH]c(=O)oc2c1)Nc1ccccc1	.	-7%	5%	1%	-27%
SMILES	HCMV antiviral	AmpC inh detg	HCV inhibitor	FMDV antiviral	AmpC no deterg
CCOC(=O)C1=C(CSc2nc3c(cc2C#N)CN(C)CC3)OC(N)=C(C#N)C1c1ccc(F)cc1 (stereo not given)	-1	?	10µM*	0%	76%
N#Cc1ccc(OCC(O)CN2CCN(C(c3ccccc3)c3ccccc3)CC2)cc1 (stereo not given)	1	1%	?	-4%	41%
CCC1(O)C(=O)OCc2c1cc1n(c2=O)Cc2cc3cc(O)ccc3nc2-1 (stereo not given)	-107*	.	-15%	0%	.
CCOc1ccc(CCNS(=O)(=O)c2c(C)nc3scc(C)n3c2=O)cc1OCC	25	-12%	5%	-11%	13%
Fc1ccc(CCNc2ncnc3[nH]ncc23)cc1	-36	.	?	-9%	.
CCc1nc2ccc(C(=O)NCCOc3ccc(OC)cc3)cn2c1N(CCN(C)C)CC1CC1	-64*	.	.	-18%	.
Cc1ccccc1Nc1nnc(-c2ccc(C)c(S(=O)(=O)NCC3CCCO3)c2)c2ccccc12 (stereo not given)	-76*	1%	.	20%	.
COc1cc(/C=N/NC(=O)c2cccc(S(=O)(=O)N3CCOCC3)c2)cc(OC)c1O	35	-5%	-10%	-26%	-18%
O=S(=O)(c1cc(Br)ccc1Br)N1CCC(c2noc3ccccc23)CC1	-9	.	.	.	.
Cc1cc(N2CCN(c3ncccn3)CC2)nc2c(C)cccc12	.	1%	?	?	-18%
CCCC(=O)Nc1cccc(Oc2ccc3c(c2)C(=O)NC3=O)c1	-2	-18%	0%	11%	-13%
CCc1ccc2nc(/N=C(\N)NC(=O)c3ccccc3)nc(C)c2c1	-5	2%	?	-5%	12%
COc1ccc(-c2onc(C)c2C)cc1S(=O)(=O)N1CCC(C)CC1	-79*	1%	.	-22%	.
CNCc1c(OCc2ccccc2F)ccc2ccccc12	?	7%	8.9µM*	-20%	19%
OC(c1ccc2c(c1)CN(Cc1c[nH]c3ccccc13)CCO2)c1ccccn1 (stereo not given)	.	.	.	3%	.
C[C@H]1CN(S(=O)(=O)c2ccc3c(c2)OCCO3)CCN1S(=O)(=O)c1c(F)cccc1F	-10	.	.	-23%	-11%
O=C(Nc1ccc(-c2nc3cc(NC(=O)c4cccs4)ccc3o2)cc1)c1cccs1	-70*	-8%	11µM*	4%	-22%
COc1ccc(C(c2nnnn2-c2ccc3c(c2)OCCO3)N2CCC(n3c(=O)[nH]c4ccccc43)CC2)cc1 (stereo not given)	?	.	.	-9%	.
Cc1cccc(C)c1-n1c(=O)c2nc3ccccc3nc2c2ccccc21	-96*	.	.	.	.
CC(C(=O)Nc1ccc(OCc2ccccc2)cc1)N1CCCC1 (stereo not given)	-35	-3%	?	15%	2%
CC1CCN(C(=O)Cn2c3ccccc3c3nc4n(c(=O)c32)CCCS4)CC1	-61*	?	8%	-16%	104%
COC(=O)[C@]12CCCCC=C1N(Cc1ccccc1)C(=O)[C@H](CC(=O)NCc1cccs1)C2	-66*	.	.	0%	.
CN(CC(=O)Nc1ccc(Cl)c(C(F)(F)F)c1)C(=O)c1cn2ccccc2n1	-23	-6%	?	-4%	35µM*
Cc1cccc(C)c1NC(=O)Cn1c(=O)n(Cc2ccc3c(c2)OCO3)c(=O)c2oc3ccccc3c21	13	24%	.	-10%	.
CCN(C(=O)C1CCCN(c2ncnc3c2nc2n3CCCCC2)C1)c1cccc(C)c1 (stereo not given)	?	14%	.	?	.
C(=N\Nc1nc2ccccc2[nH]1)/c1ccc2c(c1)OCCO2	-1	10%	?	-15%	-46%
CCOC(=O)c1cccc(Nc2c3c(nc4ccccc24)CCC3)c1	-27	4%	.	?	.
Cc1cccc(C)c1OCC(O)CN(Cc1ccccc1O)C1CCCCC1 (stereo not given)	-69*	-6%	?	-7%	-22%
CCc1ccc(S(=O)(=O)/N=C2\C=C(Nc3cccc(C(=O)O)c3)C(=O)c3ccccc32)cc1	12	0%	?	?	-24%

Source: PubChem
